Results filed as inconclusive are left out. Active and inactive are the calls of the source. Calls come from the whole dose curve; as a rule, active = well fitted activation curve with a large enough effect; inconclusive = small, poorly fitted or top-dose-only effect, or effect the other way; inactive = flat fitted curve, though single readings scatter.
Biological target: Pyruvate kinase PKM (Homo sapiens) (UniProt P14618)
Test: Secondary assay for Activators of Human Pyruvate Kinase M2 isoform
In short: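 Purified hPK-M2 (10 nM) coupled to LDH (1 uM) and 0.2 mM NADH, with 0.1 mM PEP and 4.0 mM ADP in Tris-Cl pH 8.0 and 15 mM MgCl2. Initial rates from kinetic NADH fluorescence depletion over 3–6 min, normalized to fructose-bis-phosphate activation.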

Pyruvate kinase PKM (Homo sapiens), sequence (P14618 whole entry, looked up, canonical isoform): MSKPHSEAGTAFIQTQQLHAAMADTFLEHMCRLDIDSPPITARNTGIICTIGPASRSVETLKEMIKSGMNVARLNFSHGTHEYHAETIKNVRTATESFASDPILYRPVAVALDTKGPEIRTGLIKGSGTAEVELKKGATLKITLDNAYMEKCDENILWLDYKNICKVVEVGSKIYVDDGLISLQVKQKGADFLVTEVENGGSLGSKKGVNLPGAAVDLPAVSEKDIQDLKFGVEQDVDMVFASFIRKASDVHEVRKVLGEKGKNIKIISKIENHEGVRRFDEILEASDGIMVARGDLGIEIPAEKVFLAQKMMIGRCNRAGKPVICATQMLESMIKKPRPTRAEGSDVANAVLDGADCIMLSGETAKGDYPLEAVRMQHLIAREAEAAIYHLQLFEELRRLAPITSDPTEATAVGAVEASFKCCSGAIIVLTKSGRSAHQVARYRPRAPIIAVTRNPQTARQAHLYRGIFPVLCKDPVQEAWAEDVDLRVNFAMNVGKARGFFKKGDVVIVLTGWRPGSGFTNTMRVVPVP

SMILES: COc1ccc(S(=O)(=O)N2CCN(S(=O)(=O)c3ccc4c(c3)OCCO4)CC2)cc1
- Potency: 562 nM (active)
